Out of some 310,000 compounds screened, about 1,200 (0.39%) were called active. The rule behind the calls is not given here. The list is a sample of the results. Entries with a potency or affinity are not part of this list.
The compounds below were run against Large T antigen (Simian virus 40) (UniProt P03070) (assay: TAg ATPase/helicase activity blockers – biochemical (AID 1903)). Settings: SV40 large T antigen ATPase/helicase inhibition assay; at 20 µM; stronger effect = higher value.
Sequence of Large T antigen (Simian virus 40) (P03070 whole entry, looked up): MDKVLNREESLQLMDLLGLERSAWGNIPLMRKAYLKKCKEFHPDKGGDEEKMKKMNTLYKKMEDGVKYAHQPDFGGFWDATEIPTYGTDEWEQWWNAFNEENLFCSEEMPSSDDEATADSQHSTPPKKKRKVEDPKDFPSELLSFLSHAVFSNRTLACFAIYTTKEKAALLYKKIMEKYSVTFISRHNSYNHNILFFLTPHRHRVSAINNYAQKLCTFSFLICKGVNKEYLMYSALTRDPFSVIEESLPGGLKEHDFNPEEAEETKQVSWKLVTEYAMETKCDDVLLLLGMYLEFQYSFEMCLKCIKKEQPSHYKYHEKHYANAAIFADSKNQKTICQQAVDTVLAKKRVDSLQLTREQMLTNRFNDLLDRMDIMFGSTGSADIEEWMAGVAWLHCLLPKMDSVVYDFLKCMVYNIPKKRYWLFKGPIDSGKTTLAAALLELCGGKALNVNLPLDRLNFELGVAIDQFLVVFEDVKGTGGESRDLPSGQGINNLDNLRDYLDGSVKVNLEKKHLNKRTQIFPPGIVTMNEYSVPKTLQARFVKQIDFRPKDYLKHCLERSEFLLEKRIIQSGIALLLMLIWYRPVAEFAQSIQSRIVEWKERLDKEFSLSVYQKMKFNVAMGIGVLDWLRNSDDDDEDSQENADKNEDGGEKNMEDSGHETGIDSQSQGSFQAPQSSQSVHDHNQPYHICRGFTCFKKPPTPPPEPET

SMILES	inhibition
O=C(O)c1nn2c(c1Br)NC(c1ccccc1)CC2C(F)(F)F (stereo not drawn)	3.96% (inactive)
COc1ccc(C(=O)NNC(=O)C2CCCN(C3CC(=O)N(c4ccccc4)C3=O)C2)cc1 (stereo not drawn)	9.48% (inactive)
C/C(=N/NC(=O)NC12CC3CC(CC(C3)C1)C2)c1ccccc1	6.61% (inactive)
Cc1ccc(NCC(O)Cn2cnc3c2c(=O)n(C)c(=O)n3C)cc1 (stereo not drawn)	16.6% (inactive)
Cn1c(=O)c2c(ncn2CC(O)CNc2ccc(F)cc2)n(C)c1=O (stereo not drawn)	5.3% (inactive)
CCOC(=O)C1CCN(C(=S)Nc2ccccc2)CC1	11.3% (inactive)
Cc1c(C(=O)OCC(C)C)[nH]c2c1C(=O)CC(c1cccs1)C2 (stereo not drawn)	22.8% (inactive)
CCOC(=O)C1=C(C)NC(c2cccs2)C(=O)N1 (stereo not drawn)	6.75% (inactive)
COc1ccccc1N/N=C/c1ccc2c(c1)OCO2	5.16% (inactive)
CCN(CC)C(=O)Nc1ccccc1C	3.88% (inactive)
COc1ccccc1-c1cn[nH]c1-c1ccc(O)cc1O	36.1% (inactive)
COc1ccc(-c2cn[nH]c2-c2ccc(O)cc2O)cc1	25.6% (inactive)
CC/C(=N/O)C(=O)c1ccc(Br)cc1	8.42% (inactive)
Cc1ccccc1NC(=O)COC(=O)/C=C/c1cccc(C(F)(F)F)c1	3.86% (inactive)
O=[N+]([O-])c1cc(S(=O)(=O)NC2=NCCCCC2)ccc1Cl	6.57% (inactive)
O=C(N=Nc1ccc(NOC(=O)c2ccccc2Br)cc1)c1ccccc1O	11.6% (inactive)
O=Nc1ccc(NOC(=O)c2ccccc2)cc1	19.7% (inactive)
O=C(O)C1CCN(C(=O)c2cccc3ccccc23)CC1	4.64% (inactive)
CCc1ccccc1N1CC(C(=O)O)CC1=O (stereo not drawn)	-0.59% (inactive)
Cc1cc(N2CCOCC2)nc2ccc(NC(=S)NC(C)C)cc12	4.55% (inactive)
COc1ccc(NC(=O)/C=C/c2cc(OC)c(OC)c(OC)c2)cn1	7.41% (inactive)

SMILES	inhibition
CS(=O)(=O)N(CC(=O)NC1CC1)C1CCCCC1	7.67% (inactive)
Cc1csc(-c2cnn(-c3ccccc3)c2NC(=O)c2cccc(C(F)(F)F)c2)n1	0.685% (inactive)
O=S(=O)(c1ccc(N2CCOCC2)c(Cl)c1)N1CCOCC1	7.49% (inactive)
O=[N+]([O-])c1cc(S(=O)(=O)N2CCOCC2)ccc1N1CCCC1	-2.39% (inactive)
N#Cc1cc(S(=O)(=O)N2CCOCC2)ccc1N1CCOCC1	7.94% (inactive)
Cc1ccc(C)n1-c1cc(S(=O)(=O)N2CCOCC2)ccc1N1CCCC1	1.24% (inactive)
CCSC1=C(C#N)C(c2cccc(Br)c2)CC(=O)N1 (stereo not drawn)	1.17% (inactive)
CCOC(=O)c1[nH]c2ccc(OC)cc2c1N=CN(C)C	16.9% (inactive)
CCn1nnnc1SCC(=O)Nc1cccc(NC(C)=O)c1	0.63% (inactive)
Cc1ccc2nccc(C(=O)N3CCCC(Nc4ccc(F)cc4)C3)c2c1 (stereo not drawn)	14% (inactive)
Cc1ccc(-c2noc(C3CCCN(C(=O)c4ccccc4Br)C3)n2)o1 (stereo not drawn)	15.6% (inactive)
O=C(Nc1ccccc1)C1CC(=O)N(Cc2ccccc2)C1 (stereo not drawn)	27.5% (inactive)
CC(=O)Nc1ccc(NC(=O)C2CC(=O)N(Cc3ccccc3)C2)cc1 (stereo not drawn)	27.7% (inactive)
COc1ccc2nc(N3C(=O)CC(Cc4cc(C)cc(C)c4)C3=O)sc2c1 (stereo not drawn)	-1.29% (inactive)
COc1ccc(OCc2cc(C(=O)NC3CCOCC3)no2)c2ccccc12	12% (inactive)
COC(=O)C1=C(C)N(Cc2ccco2)C(=O)C1	23.9% (inactive)
O=C1CC(=O)N(Cc2cccs2)C(=O)N1	22.2% (inactive)
O=C1C2C(C(=O)N1Cc1ccco1)C1C=CC2C12CC2 (stereo not drawn)	-1.46% (inactive)
O=C1c2ccccc2C(=O)N1Cc1ccco1	4.84% (inactive)
COc1ccc(S(=O)(=O)N2CCCC(C(=O)N3CCOCC3)C2)cc1OC (stereo not drawn)	7.49% (inactive)
CN(C)c1ccc(C(=O)N2CCN(c3cc(C(F)(F)F)nc4ccccc34)CC2)cc1	16.5% (inactive)

SMILES	inhibition
Cc1ccc(Cc2c(C)nc3nc(SCC(=O)NCCCN4CCCC4)nn3c2C)cc1	9.31% (inactive)
O=C1C(=O)N(Cc2cccnc2)C(c2ccc(Br)cc2)/C1=C(\O)c1ccc2c(c1)OCCO2 (stereo not drawn)	8.89% (inactive)
O=C1/C(=C/c2cccs2)NC(=S)N1C1CC1	9.13% (inactive)
CN(C)c1ncc(/C=C2/C(=O)NC(=S)N(C3CCCCC3)C2=O)cn1	10.9% (inactive)
CN(C)c1ccc(/C=C/c2ccncc2)cc1	25.2% (inactive)
CN(C)c1ccc(/C=C/c2cc[n+](C)cc2)cc1	7.41% (inactive)
Cn1c(CCc2nc3ccccc3[nH]2)n[nH]c1=S	9.76% (inactive)
CC(=O)NC1(c2ccccc2)CCN(C(=O)N2CCOCC2)CC1	4.59% (inactive)
Cc1c(NS(=O)(=O)c2ccccc2F)c(=O)n(-c2ccccc2)n1C	3.58% (inactive)
O=C(Nc1ccc2c(c1)CCC2)c1cccc(OC(F)F)c1	15.1% (inactive)
CC(=O)Nc1ccc(NC(=O)CS(=O)(=O)c2cn(CC(=O)N3CCC(C)CC3)c3ccccc23)cc1	21.1% (inactive)
O=Cc1coc2ccc3ccccc3c2c1=O	12.7% (inactive)
NC(=S)N/N=C/c1coc2c(ccc3ccccc32)c1=O	10.7% (inactive)
CC(C)Cn1c(=O)c2c(nc3n2CC(C)CN3Cc2ccccc2)n(C)c1=O (stereo not drawn)	9.7% (inactive)
Cc1cc(C)n(-c2nc3ccccc3c(=O)n2OCC(=O)Nc2c(C)cccc2C)n1	1.06% (inactive)
O=C1c2cccnc2C(=O)N1Cc1ccc(S(=O)(=O)N2CCN(c3ccccc3)CC2)cc1	-3.05% (inactive)
CCc1ccccc1NC(=O)C1CCCN(c2ncnc3onc(-c4ccc(F)cc4)c23)C1 (stereo not drawn)	4.3% (inactive)
COc1ccc(NC2CCCN(C(=O)CCc3ccncc3)C2)cc1OC (stereo not drawn)	35.9% (inactive)
COc1ccc(NC2CCCN(Cc3cccc4cnccc34)C2)cc1 (stereo not drawn)	30.9% (inactive)
COc1cc(/C=C2\SC(c3ccccc3)=NC2=O)cc(Cl)c1O	33.2% (inactive)
COc1ccc(Br)cc1/C=C/C(=O)NC(=S)Nc1ccc(Cl)c(C(=O)O)c1	25.5% (inactive)

— PubChem BioAssay AID1903 (Southern Research Specialized Biocontainment Screening …, 2009)
